High-throughput results deposited in PubChem by National Center for Advancing Translational Sciences (NCATS).
An excerpt weighted towards active compounds, which were near 7.3% of everything screened.
NPC1 promoter act = activators of NPC1 promoter. Huh7 NPC1 promoter luciferase reporter, 24 h. Potency, µM (top dose mostly 9.22 µM), without a hit: at the top dose activation, hits mostly activators. 2.4% of 320,000 active; note: % of control where 0% means no effect; nearly all actives have a fitted effect of over 60% in size
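Stably transfected Huh7 (NPC1 promoter→luciferase), 1500 cells/well in Opti-MEM + 10% FBS, 2 h settle, then compound 24 h at 37 °C. Luminescence after 10 min with Amplite reagent.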
ELG1 genotoxic = inducers of genotoxicity in HEK293T ELG1-luciferase cells; Potency, µM (top dose mostly 46 µM), for the others: top-dose activity change, positive = activation, usual class: activators; HEK293T ELG1-luciferase reporter, luminescence, 16 h; 1.3% of 330,000 active; note: % of control where 0% means no effect; nearly all actives have a fitted effect of over 60% in size
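Cells (2,000/well) expressing the ELG1-luciferase fusion are dosed by pin tool and kept 16 hr at 37 °C, 5% CO2. Signal comes from ONE-Glo luciferase reagent after 30 min at room temperature.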
SMN2 splice enh = increases expression of the SMN2 splice variant; HEK293 SMN2-luciferase splicing reporter, luminescence, 30-36 h; Potency, µM (highest dose often 46.1 µM), for the others: at the highest dose activity change, positive = activation, most hits filed as activators; 2.8% of 210,000 active; AID 1458; note: % of control where 0% means no effect; nearly all actives have a fitted effect of over 55% in size
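HEK293 cells carry an SMN2 […]–luciferase reporter in which exon 7 inclusion puts luciferase in frame. Cells were plated 10-12 h before compound addition, then incubated 30-36 h at 37C. ONE-Glo luminescence was read; sodium butyrate at 4.5 mM final served as control.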
uPA surface inh = inhibitors of cell surface uPA generation | AID 540303 | Potency, µM (highest dose often 38.3 µM), without a hit: at the highest dose activity change, negative = inhibition, hits mostly inhibitors | cell surface uPA generation assay, qHTS | 0.31% of 330,000 active; active = well fitted inhibition curve with a large enough effect; inconclusive = small, poorly fitted or top-dose-only effect; inactive = no such curve, though single readings can be large or run the other way; tested in mouse RAW 264.7 cells; note: % is set by controls: 0 for no effect and ±100 for the full control effect; nearly all actives have a fitted effect of over 55% in size
FLuc modulator = counter-screen for miR-21 project: firefly luciferase inhibitors or activators; Potency, µM (series often up to 57.5 µM), inactives show at the top dose activity change, negative = inhibition, actives largely listed as inhibitors; purified FLuc, Km substrates, luminescence inhibition; 6.9% of 360,000 active; P08659;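 note: plate controls were vehicle for no effect and reference inhibitor for full effect; nearly all actives have a fitted effect of over 55% in size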
Target sequence (P08659 whole entry, looked up): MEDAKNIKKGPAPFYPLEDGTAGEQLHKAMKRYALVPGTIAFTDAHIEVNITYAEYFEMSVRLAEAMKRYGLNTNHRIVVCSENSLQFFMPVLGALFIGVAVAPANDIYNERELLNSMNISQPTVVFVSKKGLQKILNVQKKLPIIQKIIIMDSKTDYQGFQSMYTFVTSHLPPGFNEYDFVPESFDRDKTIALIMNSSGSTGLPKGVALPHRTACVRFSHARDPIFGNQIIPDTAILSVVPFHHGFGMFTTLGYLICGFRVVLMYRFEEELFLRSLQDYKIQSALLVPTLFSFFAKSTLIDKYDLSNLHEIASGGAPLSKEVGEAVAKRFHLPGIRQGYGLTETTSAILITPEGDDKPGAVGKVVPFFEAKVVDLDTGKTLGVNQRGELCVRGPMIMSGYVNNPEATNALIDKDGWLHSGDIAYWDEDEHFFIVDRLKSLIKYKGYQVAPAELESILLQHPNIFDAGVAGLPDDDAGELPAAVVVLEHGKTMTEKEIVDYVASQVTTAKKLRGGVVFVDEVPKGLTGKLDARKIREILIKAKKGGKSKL
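Biochemical qHTS of compounds, final roughly 60 µM downward over six points, against 10 nM purified firefly luciferase using Km concentrations of substrates (10 uM D-luciferin, 10 uM ATP) in Tris acetate pH 7.5 buffer; luminescence output.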
Rab9 promoter act = activators of Rab9 promoter | Huh7 Rab9 promoter-luciferase reporter, luminescence, 24 h | Potency, µM (doses to about 9.22 µM), for inactives: at the highest dose activation, negative = inhibition, usual class: activators | 2.8% of 320,000 active | AID 485297; note: % of control where 0% means no effect; nearly all actives have a fitted effect of over 60% in size
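Measured in stably transfected Huh7 cells bearing a Rab9 promoter–luciferase construct: 24 h compound treatment at 37 °C, followed by luminescence detection.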
Starred values were filed as active, the others as inactive; ? = inconclusive; . = no result given; [ ] = remark or other dose. Unless noted, calls come from the whole dose curve; as a rule, active = well fitted curve in the direction sought with a large enough effect; inconclusive = small, poorly fitted or top-dose-only effect, or another doubt; inactive = no such curve, though single readings can be large; an effect the other way counts as inactive or inconclusive. Potency is the fitted concentration of half-maximal effect.

SMILES | NPC1 promoter act | ELG1 genotoxic | SMN2 splice enh | uPA surface inh | FLuc modulator | Rab9 promoter act
Cc1ccc(Sc2ccc(N3CCC(C(=O)Nc4ccc(C)c(F)c4)CC3)nn2)cc1 | . | . | 7.4% | . | -18.6% | .
COc1ccc(Cn2ccc3nc(C)c(C(=O)Nc4ccc(OC(F)(F)F)cc4)cc3c2=O)cc1 | . | . | . | . | 1.3% | .
O=C(N/N=C/c1cc(Br)c(O)c(Br)c1O)c1ccc2c(c1)OCCO2 | -31.1% | ? | . | -1.4% | 7.57µM* | -35.6%
Cc1ccc(C(=O)Nc2cccc(-c3ccc(N4CCOCC4)nn3)c2)cc1C | ? | ? | . | -3.3% | 2.13µM* | 2.82µM*
N/C(=N\OC(=O)c1ccc2c(c1)OCO2)c1cccc(Br)c1 | ? | ? | . | 6.1% | 0.135µM* | 4.47µM*
COC(=O)CSc1nc2cc(C)cc(C)c2cc1C#N | ? | 3.7% | 24.5% | 2.6% | -2.4% | 28.8%
COc1ccc(Cl)cc1S(=O)(=O)Nc1cccc(-c2ccc(N3CCOCC3)nn2)c1 | . | . | . | . | 19µM* | .
O=C(/C=C/Nc1ccc(F)cc1)c1ccco1 | 3.98µM* | 2.06µM* | 15.8µM* | -10.5% | 0.953µM* | 2.82µM*
COCCn1c(C)cc(O)c(C(c2ccccc2Cl)N2CCN(c3ccccc3)CC2)c1=O (stereo not drawn) | . | . | . | . | -8.7% | .
CCOc1ccc(-c2nc(C#N)c(NC3CC3)o2)cc1 | 13.0% | 29.7% | 27.4% | . | 15.1µM* | ?
O=C(Nc1ccc(O)cc1C(=O)O)c1ccc2c(c1)C(=O)N(Cc1ccco1)C2=O | -2.7% | -5.9% | 4.7% | -9.3% | ? | -9.1%
COc1ccc(OC(=O)c2cnn(-c3ccccc3)c2C)cc1 | 3.16µM* | ? | ? | -3.4% | 4.78µM* | 3.16µM*
CC(Sc1n[nH]c(-c2ccccc2F)n1)C(=O)Nc1ccc(S(N)(=O)=O)cc1 (stereo not drawn) | -1.9% | 0.4% | . | 1.5% | -8.4% | -5.4%
CC(=O)c1cc(-c2ccc(F)cc2)n(CCC(=O)NCc2ccc(C)cc2)c1C | . | . | . | . | -6.8% | .
CCc1ccc(C(=O)Nn2cnc3ccccc3c2=O)cc1 | 2.51µM* | ? | . | 1.7% | 8.49µM* | 2.24µM*
Cc1ccc(CNC(=O)Nc2ccc(F)cc2F)n1C | 18.4% | 4.4% | . | 2.0% | ? | 12.8%
COc1c(OC(C)=O)ccc(/C=C/c2ccc3ccccc3n2)c1[N+](=O)[O-] | ? | ? | 22.4µM* | -22.7% | 1.51µM* | ?
O=C(CSc1nnnn1-c1ccccc1)Nc1nsc(-c2ccccc2)n1 | 1.0% | 5.5% | -0.7% | 10.2% | -1.1% | -4.8%
CCCCCCSc1nnc(N)s1 | 0.8% | 3.9% | . | 1.6% | -4.6% | 4.2%
CCOc1ccc(S(=O)(=O)N2CCC(N3CCN(Cc4ccc(F)cc4)C(=O)C3=O)CC2)cc1 | . | . | . | . | -0.7% | .
O=C(NCc1ccccn1)c1ccc([N+](=O)[O-])cc1 | -0.8% | -0.8% | -4.6% | 3.9% | -1.7% | -2.7%
CCn1cc(C(=O)NCc2ccccc2Cl)c(=O)c2cc(S(=O)(=O)N3CCCCCC3)ccc21 | . | . | -5.4% | . | ? | .
O=C(NCc1cccnc1)C(=O)Nc1nc2ccccc2s1 | 14.1% | ? | -13.5% | -2.5% | 15.1µM* | 22.4%
CCCNC(=O)c1cc(-c2ccc(Br)cc2)on1 | 2.24µM* | ? | ? | 4.0% | ? | 2.24µM*
CC(=O)Nc1ccc(N=Cc2c(O)c(C(=O)Nc3ccccc3)cc3ccccc23)cc1 | 12.5% | -3.4% | -8.4% | -3.1% | 0.675µM* | 22.5%
O=[N+]([O-])c1ccccc1/C=C/c1ccc2ccccc2n1 | 3.55µM* | ? | . | -5.3% | 2.13µM* | 3.98µM*
O=C(O)c1ccccc1-c1cn2cc(Cl)ccc2n1 | 17.6% | -4.4% | 18.5% | -3.6% | 7.57µM* | ?
CCCc1cc(=O)[nH]c(SCc2nc(-c3ccc(C)cc3)no2)n1 | . | . | . | . | -18.0% | .
CC(C)c1ccc(NC(=O)c2sccc2-n2cccc2)cc1 | 3.98µM* | 4.8% | . | ? | ? | 2.82µM*
